Reference: the OligoGym collection

biological target: RNF122; test: pooled miR-30 sensor sort-seq; sequence = guide strand; details: shRNA

**Q.** How did the sensor-assay potency score (higher = more potent) turn out when TAGAATCCCAATGTTCTGCGTG was run?
**A.** 0.594

**Q.** For AAGTCTTCCAGACAGACTGCGC, which sensor-assay potency score (higher = more potent) is on record?
**A.** -0.854

**Q.** For TTTCACCAGACACTTGCGGTGA, which sensor-assay potency score (higher = more potent) is on record?
**A.** -0.949

**Q.** For TATATCCGTATCGCTCACTCTG, which sensor-assay potency score (higher = more potent) is on record?
**A.** -0.842

biological target: RNF125; test: as above; details: shRNA

**Q.** With TTATCTATGTACTTCTGACAAG as the sequence, how does the sensor-assay potency score (higher = more potent) read?
**A.** -1.25

**Q.** TAGTGGTCCATACTTATCTATG was tested. Which sensor-assay potency score (higher = more potent) did it give?
**A.** -1.8

**Q.** Which sensor-assay potency score (higher = more potent) does the source give for ATGTACTTCTGACAAGTCCGAA here?
**A.** -1.03

**Q.** How did the sensor-assay potency score (higher = more potent) turn out when TACTTATCTATGTACTTCTGAC was run?
**A.** -0.698

**Q.** For TTCTTGTAGTGGTCCATACTTA, which sensor-assay potency score (higher = more potent) is on record?
**A.** -0.891

**Q.** Which sensor-assay potency score (higher = more potent) does the source give for TTGTTCTTTAGACTGGTAGCAA here?
**A.** -0.126

**Q.** With TAGACTGGTAGCAATACAGGAA as the sequence, how does the sensor-assay potency score (higher = more potent) read?
**A.** -0.258

**Q.** Which sensor-assay potency score (higher = more potent) does the source give for TGTACTTCTGACAAGTCCGAAT here?
**A.** -0.85

**Q.** How did the sensor-assay potency score (higher = more potent) turn out when TTATACTCTGATTTCATTCTTT was run?
**A.** 0.204

**Q.** How did the sensor-assay potency score (higher = more potent) turn out when TTGTTGTTCTTTAGACTGGTAG was run?
**A.** -0.623

**Q.** ATACTTATCTATGTACTTCTGA was tested. Which sensor-assay potency score (higher = more potent) did it give?
**A.** 0.546

**Q.** TATCTATGTACTTCTGACAAGT was tested. Which sensor-assay potency score (higher = more potent) did it give?
**A.** -0.831

biological target: RNF14; test: as above; details: shRNA

**Q.** Which sensor-assay potency score (higher = more potent) does the source give for TTTATTAGCCTCATCCGCTTGC here?
**A.** 0.884

**Q.** With ATGTCATCTTGTTACATCCGTC as the sequence, how does the sensor-assay potency score (higher = more potent) read?
**A.** -0.926

**Q.** For TCATCTTGTTACATCCGTCTAA, which sensor-assay potency score (higher = more potent) is on record?
**A.** 0.00357

**Q.** Which sensor-assay potency score (higher = more potent) does the source give for TTTGAGTTCTTCTCTAGCCACT here?
**A.** -1.03

**Q.** How did the sensor-assay potency score (higher = more potent) turn out when TTACTTTGTGTACTTGACGGAA was run?
**A.** -0.835

**Q.** Which sensor-assay potency score (higher = more potent) does the source give for TTCTTCTCTAGCCACTCCTTAC here?
**A.** -0.95

**Q.** Which sensor-assay potency score (higher = more potent) does the source give for TAAAACATGGTGAACCAGGGTC here?
**A.** 0.147

**Q.** TATCTTGAAATTCTGTGGCAAA was tested. Which sensor-assay potency score (higher = more potent) did it give?
**A.** -1.02

**Q.** Which sensor-assay potency score (higher = more potent) does the source give for TATCGTCGTCAACATCCACAGC here?
**A.** -0.981

**Q.** TTTCTGAGAACCAATCTTGAGC was tested. Which sensor-assay potency score (higher = more potent) did it give?
**A.** -0.733

**Q.** Which sensor-assay potency score (higher = more potent) does the source give for TCTAAATTCATCTCCATCGTAA here?
**A.** 0.0572

**Q.** For AATATCGTCGTCAACATCCACA, which sensor-assay potency score (higher = more potent) is on record?
**A.** -1.06

biological target: RNF157; test: as above; details: shRNA

**Q.** For TTGTCTTTGGGAATGTAGCTGG, which sensor-assay potency score (higher = more potent) is on record?
**A.** 0.177

**Q.** Which sensor-assay potency score (higher = more potent) does the source give for TTCCTCAGCACATTTGACGAGC here?
**A.** -0.263

**Q.** With TTGAGTCAAACTTCTCTCCTCC as the sequence, how does the sensor-assay potency score (higher = more potent) read?
**A.** 0.532

**Q.** With TTGAGTTTGAGTCCCTGACTGC as the sequence, how does the sensor-assay potency score (higher = more potent) read?
**A.** -0.461

**Q.** TTCCTCTTCATGCAGCACGGAA was tested. Which sensor-assay potency score (higher = more potent) did it give?
**A.** -1.64

**Q.** TAAGGAAACACAACTGGTCTGT was tested. Which sensor-assay potency score (higher = more potent) did it give?
**A.** 0.685

**Q.** For TTGTACTGCACAGTCTCCGACT, which sensor-assay potency score (higher = more potent) is on record?
**A.** -0.593

**Q.** For TTGAGTCCCTGACTGCTGCTGT, which sensor-assay potency score (higher = more potent) is on record?
**A.** 0.522

**Q.** TTTCGGATATTGACCAGGCTTC was tested. Which sensor-assay potency score (higher = more potent) did it give?
**A.** -1.09

**Q.** Which sensor-assay potency score (higher = more potent) does the source give for TACCATTCTGGAACTCTTCCGT here?
**A.** 0.188

**Q.** TTCAATTCCATAGATCTCCTGA was tested. Which sensor-assay potency score (higher = more potent) did it give?
**A.** 0.823

**Q.** Which sensor-assay potency score (higher = more potent) does the source give for TACTTGTTTCTGTTTGAGGGGC here?
**A.** 0.142
